Screening data as filed in PubChem BioAssay.
Jurkat NFkB inh: lowers PMA/ionomycin-induced NF-kB signal in Jurkat cells; PMA/ionomycin-induced NF-kB luciferase reporter, luminescence; inhibition, % at 4 µM; actives 0.53% (n = 330,000); AID 435003; in the data active means inhibition above about 50%
Gli-Sufu antag: blocks Gli-Sufu signaling in a luciferase reporter; Sufu-KO-LIGHT fibroblasts, Gli luciferase reporter luminescence; actives 0.74% (n = 340,000); inhibition, % at 5 µM;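 active means inhibition above about 55%, limit read from the data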;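 further: 0% = DMSO-treated cells and 100% = wells with medium but no cells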
esBAF inh: SWI/SNF esBAF complex inhibition | mouse ES cells, Bmi1-luciferase knock-in reporter, 24 h; 100% = twice the neutral-well signal | reporter increase, % at 12.5 µM | actives 2% (n = 350,000); in the data active means activation above about 40%; inconclusive means no clear call, values can overlap the other calls;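 further: 0% = median of the plate's neutral control wells and 100% = double that signal; a rise in the Bmi1 reporter signal indicates esBAF inhibition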
SMARCA2 activ: activators of SMARCA2 function. MG213 cells, MMTV-luciferase reporter, dexamethasone, overnight. activation, % at 9.1 µM. actives 1% (n = 370,000). AID 652017; in the data active means activation above about 7.8%;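 further: 0% = vehicle wells and 100% = reference activator wells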
697 NFkB inh: inhibitors of the PMA/ionomycin-induced NF-kB reporter in 697 B cells; 697 B-cell NF-kB luciferase reporter, 16 h; inhibition, % at 4 µM; actives 0.33% (n = 330,000); AID 435022; in the data active means inhibition above about 35%
SMARCA2 act conf: SMARCA2 activation, confirmation screen. MG213 cells, MMTV-luciferase with dexamethasone, luminescence, overnight; MG213 cells expressing E1A, Rb sequestered; DMSO wells 0%, reference activator 100%. actives 30% (n = 3,500). activation, % at 9.1 µM. shares compounds with SMARCA2 activ;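 active means activation above its plate's cutoff, the mean activation of tested wells plus 3 SD, cut at about 7.9% in these data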
VP16 Luc act: counter-screen for SMARCA2 activators: GAL4-VP16 luciferase reporter activation; shares compounds with SMARCA2 activ; HEK293 GAL4-VP16 pG5luc reporter, luciferase luminescence; scaled: DMSO wells 0%, SAHA wells 100%; activation, % at 9.1 µM; actives 41% (n = 3,500); AID 686939;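 active means activation above the solvent-only control well mean plus 3 SD, averaged across control plates, cut at about 5.2% in these data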
* marks the source's active call; other numbers are inactive results; ? = inconclusive; · = no result given. Shown are actives, neighbours in structure and some others; about 3.3% of the full set was active somewhere.

SMILES	Jurkat NFkB inh	Gli-Sufu antag	esBAF inh	SMARCA2 activ	697 NFkB inh	SMARCA2 act conf	VP16 Luc act
Cc1ccc(NC(=O)Nc2cnccn2)cc1	-47	-15	·	10.0*	-49	4	4
Nc1c(Cl)c(Cl)nc(C(=O)OCC(=O)N2CCCC2=O)c1Cl	13	-11	-10	0	0	·	·
O=C(COc1ccc(-n2cnnn2)cc1)Nc1cccc(Cl)c1Cl	-2	18	-5	8.1*	14	1	1
Cc1ccc(S(=O)(=O)N(C)C[C@@H]2Oc3ccc(NC(=O)CCN4CCOCC4)cc3C(=O)N([C@H](C)CO)C[C@@H]2C)cc1	·	·	6	·	·	·	·
CCCCCOC(=O)NCC(O)c1ccccc1 (configuration not stated)	-78	-88	-6	13*	-86	8	11*
C[C@H]1CN([C@@H](C)CO)C(=O)c2cc(NC(=O)c3ccncc3)ccc2O[C@H]1CN(C)Cc1ccncc1	·	·	-2	·	·	·	·
Cc1cccc(NC(=O)/C(C#N)=C/c2ccccc2O)n1	-16	-39	?	12*	-30	5	6.7*
O=C1NC(=O)C2(C=C(c3ccccc3)C(O)(c3ccccc3)C2)N1 (configuration not stated)	·	3	·	8.2*	·	1	1
C[C@@H]1CN([C@@H](C)CO)C(=O)Cc2cc(NS(C)(=O)=O)ccc2O[C@@H]1CN(C)Cc1ccncc1	·	·	2	·	·	·	·
CCNC(=O)CSc1nnc(-c2cccc(S(=O)(=O)N(CC)CC)c2)n1CCc1ccccc1	-6	0	-11	8.9*	0	-4	0
Cn1nc2c3ccccc3n(Cc3ccccc3)c2nc1=S	-13	0	·	9.1*	-34	10*	4
C=CCn1c(O)c(C2=c3ccccc3=NC2=O)sc1=Nc1ccc(O)cc1	9	2	1	9.6*	-11	-2	-1
CC(C)c1ccc(NC(=O)COC(=O)C2CCCCC2)cc1	-10	-16	40	8.4*	11	0	1
Oc1ccc2ccccc2c1N=Nc1ccc(F)cc1	-9	3	5	3	-15	·	·
Cc1noc(C)c1NC(=O)N(C)C[C@@H]1Oc2c(NC(=O)NC(C)C)cccc2C(=O)N([C@H](C)CO)C[C@@H]1C	·	·	-1	·	·	·	·
O=C1NC(=S)S/C1=C\C=C\c1ccc([N+](=O)[O-])o1	·	50	·	24*	·	-16	3
COc1cc(/C=N/NC(=S)Nc2cccc(S(=O)(=O)N(C)C)c2)ccc1O	-12	-3	·	9.8*	-40	2	5.8*
Cc1ccc(-c2ccc3c(c2)O[C@@H](CN(C)C(=O)CC2CC2)[C@H](C)CN([C@@H](C)CO)S3(=O)=O)cc1	·	·	-7	·	·	·	·
Cc1ccc(C)c(C(=O)Nc2nc3ccccc3[nH]2)c1	-25	-53	33	3	-48	·	·
COc1ccccc1C(=O)Nc1ccnn1C1CCN(C(=O)c2cnsn2)CC1	-7	1	11	-1	15	·	·
O=C([C@@H]1[C@@H](CO)[C@@H]2Cn3c(cccc3=O)[C@H]1N2C(=O)CC1CC1)N1CCCCC1	·	·	-4	·	·	·	·
CN(C)C(=O)c1ccc(-c2ccc([C@@H]3[C@@H](CO)N4CCCCN(C(=O)C5CC5)C[C@H]34)cc2)cc1	·	·	-3	·	·	·	·
CN(C(=O)c1ccc2c(c1)SC1=NS(=O)(=O)CCN12)C(c1ccccc1)c1ccccc1	10	21	·	10*	-20	14*	3
CO[C@@H]1CN(C)C(=O)c2cc(NS(=O)(=O)c3ccc(C)cc3)ccc2OC[C@@H](C)N(Cc2nccs2)C[C@@H]1C	·	·	7	·	·	·	·
COc1ccc(/C=N\NC(=O)c2nn(C)cc2Cl)cc1CN1CCOCC1	13	4	·	10*	16	-2	2
SMILES	Jurkat NFkB inh	Gli-Sufu antag	esBAF inh	SMARCA2 activ	697 NFkB inh	SMARCA2 act conf	VP16 Luc act
Cc1ccc2cc(NC(=O)c3cccc(F)c3)ccc2n1	-136	-81	16	8.1*	-169	19*	5
O=C(C[C@@H]1C=C[C@@H](NS(=O)(=O)c2ccccc2F)[C@H](CO)O1)NCCCN1CCOCC1	·	·	-5	·	·	·	·
Cc1cc(C)cc(NC(=O)CCN2CC(C)OC(C)C2)c1 (configuration not stated)	9	1	2	8.4*	18	-3	2
CC1(C)c2ccccc2-c2nc3ccccc3cc2C1O (configuration not stated)	-21	3	12	-3	-17	·	·
COc1cccc(C(=O)COc2ccc(NC(=O)c3cccs3)cc2)c1	3	-6	4	-2	-3	·	·
Cn1c(COc2ccccc2Br)nc2ccccc21	-95	-76	?	5	-97	·	·
COc1ccccc1OCc1nc2ccccc2n1C	-26	-39	48*	10*	-28	12*	7.5*
COC(=O)Cc1nnn2c1[C@H](C)[C@@H](OC)c1ccc(C(F)(F)F)cc1-2	·	·	·	11*	·	0	3
O=C(COC(=O)c1ccccc1)NC1CCCC1	-20	14	8	10*	-9	4	2
C[C@@H]1CN([C@H](C)CO)C(=O)c2cc(NC(=O)Nc3cccc4ccccc34)ccc2O[C@H]1CN(C)Cc1ccc(C(=O)O)cc1	·	·	-3	·	·	·	·
C[C@H](CO)N1C[C@H](C)[C@H](CN(C)C(=O)CC2CC2)Oc2ncc(C#Cc3cccnc3)cc2C1=O	·	·	-16	·	·	·	·
Cc1occc1C(=O)Nc1ccc(Br)cc1F	-42	-68	46*	10*	-42	16*	10.0*
O=C(NCC1CC1)[C@H]1[C@H](CO)[C@H]2Cn3c(ccc(-c4cccnc4)c3=O)[C@H]2N1Cc1cocn1	·	·	-2	·	·	·	·
CCCN1[C@H](C(=O)N2CCOCC2)[C@@H](CO)[C@@H]2Cn3c(ccc(-c4ccncc4)c3=O)[C@@H]21	·	·	1	·	·	·	·
O=C(Nc1cccc(Cl)c1)c1cnn2cccnc12	-96	-28	39	8.1*	-92	8.3*	12*
CCNC(=O)COc1ccc(CC)cc1	-11	-7	·	8.1*	-13	8.0*	2
COc1ccc(C2Nc3ccccc3C(=O)N2c2ccc(C)cc2)cc1Cn1nnc2ccccc21 (configuration not stated)	-42	-69	13	7	-83	·	·
CCC(=O)N1C[C@@H](C)[C@@H](OC)CN(C)C(=O)c2cc(NC(=O)C3CCOCC3)ccc2OC[C@H]1C	·	·	5	·	·	·	·
CC(=O)NCCc1ccc(C(=O)COC(=O)c2ccc(C)s2)cc1	·	·	2	7	·	·	·
CCN1CCN(CCOc2cccc(Oc3ccccc3)c2)CC1	6	25	·	8.0*	-20	-3	1
O=C(O)c1cn(C2CCCCC2)c2ccccc2c1=O	2	-3	4	17*	13	-1	0
